SF1 inhibitor – blocks the human nuclear receptor SF-1. Q13285. CHO-K1 Gal4-SF-1 LBD luciferase reporter. inhibition, % at 10 µM. hit rate 0.55% among 65,000. AID 525;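 active = inhibition above the mean inhibition of all tested compounds plus 3 SD, cut at about 48% in these data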;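 also: 0% = SF-1 transfected cells with DMSO and 100% = mock-transfected cells lacking SF-1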
Target sequence (Q13285 whole entry, looked up, the tested form may be a part): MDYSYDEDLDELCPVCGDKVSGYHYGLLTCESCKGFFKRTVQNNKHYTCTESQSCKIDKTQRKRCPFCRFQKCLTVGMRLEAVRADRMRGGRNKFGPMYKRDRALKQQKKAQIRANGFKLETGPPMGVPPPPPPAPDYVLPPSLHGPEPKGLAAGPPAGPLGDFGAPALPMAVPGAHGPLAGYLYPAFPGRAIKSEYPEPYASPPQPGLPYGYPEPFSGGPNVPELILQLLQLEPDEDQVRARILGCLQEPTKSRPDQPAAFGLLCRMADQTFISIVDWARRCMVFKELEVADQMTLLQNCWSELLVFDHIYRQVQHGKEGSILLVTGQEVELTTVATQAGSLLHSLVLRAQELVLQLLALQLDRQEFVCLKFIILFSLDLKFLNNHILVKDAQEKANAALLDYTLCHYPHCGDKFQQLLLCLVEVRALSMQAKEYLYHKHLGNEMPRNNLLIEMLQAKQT
* hit, by the source's call. Shown is part of a subset that was picked to be rich in hits.

SMILES	SF1 inhibitor
COCCCn1c(SCC(=O)Nc2ccc3c(c2)OCCO3)nnc1-c1ccoc1C	-15
CC1CCCCC1NS(=O)(=O)c1ccc(S(=O)(=O)NCc2ccncc2)cc1 (stereo not given)	70*
Cc1ccc(C)c(CN2CCCNC2=O)c1	11
COC(=O)c1ccccc1NC(=O)Nc1cc(C)cc(C)n1	-8
COc1ccc(CCNC(=O)CN2C(=O)c3ccccc3S2(=O)=O)cc1OC	10
O=C(NCC(=O)N(Cc1cccs1)C(C(=O)NC1CCCC1)c1ccco1)c1cccs1 (stereo not given)	-4
COc1cccc(-c2nnc(NC(=O)c3ccc(S(=O)(=O)N4CC(C)OC(C)C4)cc3)o2)c1 (stereo not given)	49*
CC(NC(=O)C1CCN(c2nnc(-n3cccc3)s2)CC1)C12CC3CC(CC(C3)C1)C2 (stereo not given)	-8
O=C(CN1CCN(CC(=O)Nc2ccccn2)CC1)Nc1ccccn1	8
COc1ccc(-c2nc(C#N)c(NCCc3ccccc3)o2)cc1OC	-78
O=S(=O)(NCCSc1nnnn1-c1ccccc1)c1cccs1	-54
Cc1ccc(NC(=O)CS(=O)CC(=O)NCC2CCCO2)cc1 (stereo not given)	8
Clc1cccc(-c2nc(-c3ccccn3)no2)c1	71*
CCc1ccc(-c2nnn(CCC(=O)OC)n2)cc1	52*
Nc1nonc1-c1nc2ccccc2n1Cc1ccc(Cl)cc1	22
COc1ccc(CCNc2ncnc3c2oc2ccccc23)cc1OC	72*
CC(NC(=O)C1CCC(=O)N1Cc1ccc(F)cc1)c1ccc2c(c1)OCCO2 (stereo not given)	-9
COc1ccc(CCNc2nc(C)nc3c2oc2ccccc23)cc1OC	58*
COc1ccccc1NC(=O)C1=C(C)Nc2nc(CCCO)nn2C1c1ccc2c(c1)OCO2 (stereo not given)	-12
CCN=C1SC(C(=O)Nc2cccc(OCC)c2)CC(=O)N1CC (stereo not given)	24
COCc1cc(CN2CCCC2)c(O)c2ncccc12	50*
c1ccc(-c2cc(N3CCOCC3)nc(-c3ccccc3)n2)cc1	2
Cc1ccc(-c2nc(-c3ccccn3)no2)cc1Cl	86*
Cn1c(=O)c2c(nc(NCc3ccco3)n2C/C=C/c2ccccc2)n(C)c1=O	53*
O=C(CSc1cccc2cccnc12)NCc1ccco1	12
SMILES	SF1 inhibitor
CC(=O)Nc1cccc(-c2nnc(-c3ccccc3)o2)c1	-51
CC(C)(C)c1ccc(OCc2nc(-c3ccccn3)no2)c(Br)c1	-71
Cc1cnc(NC(=O)CN2CCN(c3ccccn3)CC2)s1	61*
Nc1nc(CSc2ncn(-c3ccccc3)n2)cs1	-59
c1ccc(-c2ccc(-c3ccccn3)nn2)nc1	53*
Cc1c(NC(=O)C(CC(=O)O)NCc2ccco2)c(=O)n(-c2ccccc2)n1C (stereo not given)	-1
O=[n+]1c2c(n([O-])c3cc(F)c(F)cc31)CCCC2	7
CCC1CCCCN1C(=O)COc1cc(=O)n(C)c2ccccc12 (stereo not given)	0
Cc1nc(-c2ccccc2)sc1C(N)=O	3
O=C(Nc1ccc(F)c(F)c1)c1ccc2c(c1)OCO2	-66
CCCCCOc1ccc(CN2CCOCC2)cc1Cl	-61
O=C(Nc1nc2ccccc2[nH]1)c1ccccc1F	84*
COC(=O)c1nn(-c2ccc(-c3ccccc3)cc2)cc1O	56*
O=C(c1ccccc1)c1c[nH]c2cc3c(cc2c1=O)OCCO3	-50
CC(=O)c1cnc2cc(-c3ccccc3)nn2c1C	-50
CC(=O)c1ccc(OCC(O)CN2CCN(Cc3ccc4c(c3)OCO4)CC2)cc1 (stereo not given)	-27
O=C(CSC1=NCCS1)Nc1ccnc2ccccc12	67*
COC(=O)c1ccc(CSc2nc3c(c(=O)n2-c2ccc(Br)cc2)SCC3)o1	7
O=C(c1ccco1)N1CCN(C(c2ccccn2)c2nnnn2C2CCCC2)CC1 (stereo not given)	-9
COC(=O)c1ccc(C(c2c(N)n(Cc3ccccc3)c(=O)n(C)c2=O)N2CCOCC2)cc1 (stereo not given)	0
Nc1c(C(=O)NC2CCCC2)sc2nc(-c3cccs3)ccc12	-60
COc1cc(C(=O)Nc2nnc(-c3sccc3C)s2)cc(OC)c1OC	6
Cc1cc(/C=N/n2cnnc2)c(C)n1-c1ccc(OCc2ccccc2F)cc1	84*
CC(C)(C)n1ncc2c(=O)n(CC(=O)NCc3ccc(F)cc3)cnc21	-92
Cn1cc(C(=O)NCCN2CCN(c3ccccc3F)CC2)c2c3ccccc3n(C)c2c1=O	-5
SMILES	SF1 inhibitor
O=c1cc(CSc2nnc(-c3ccccc3)o2)c2ccccc2[nH]1	8
Cc1nn(-c2nc3ccccc3s2)c(C)c1Oc1ccccc1O	-58
CN(C)c1ccc(NC(=S)c2ccccn2)cc1	86*
CNC(=O)Nc1ccccc1NC(=O)NC	13
CCOC(=O)N1CCN(C(=O)c2ccc3c(SCC(=O)O)c4c(nc3c2)CCC4)CC1	10
Cc1c(C(=O)N2CCOCC2)sc2nc(-c3ccccc3)cn12	-82
CN(C)S(=O)(=O)c1ccc(NC(=O)c2ccccn2)cc1	-74
CCOC(=O)N1CCC(N2C(=O)c3ccc(C(=O)Nc4ccc(F)cc4F)cc3C2=O)CC1	-6
CC1CCN(c2nc3ccc(C(=O)O)cc3s2)CC1	94*
O=C(c1ccc(CS(=O)(=O)Cc2ccc(Cl)cc2)o1)N1CCCC1	5
COc1ccc(-c2nc(-c3ccncc3)no2)cc1OC	-74
COc1ccc(C(=O)Nc2nc3ccccc3[nH]2)cc1OC	-50
Cc1ccc(O)c(C(=O)c2cnc3c(c2)CN(CCC(C)C)C(=O)N3)c1	-18
CC(C)NCC(O)Cn1c2c(c3ccccc31)CCc1c-2cnn1-c1ccccc1 (stereo not given)	52*
c1ccc(CCCc2nc(-c3ccccn3)no2)cc1	-57
COc1ccc(OC)c(NC(=O)CSc2nnnn2-c2ccc3c(c2)OCO3)c1	91*
O=S(=O)(NCc1csc(-c2ccccc2)n1)c1ccc(Cl)s1	12
CCOC(=O)Cn1c(=O)c2c(nc(Br)n2Cc2ccc(Cl)cc2)n(C)c1=O	0
CC1CCN(C(=O)c2ccc(NC(=O)C3CCCO3)cc2)CC1 (stereo not given)	-6
CCOCCCNC(=O)CS(=O)(=O)Cc1nc(-c2cccc(OC)c2)oc1C	-6
O=C(Cn1ncn2c(cc3ccccc32)c1=O)NCc1ccco1	-8
Cc1ccc2cc(CCNC(=O)c3ccco3)c(=O)[nH]c2c1C	-63
O=C(Nc1ccccc1F)c1ccncc1	5
c1ccc(-n2ncc3c(NCc4ccco4)ncnc32)cc1	-77
COCCCN(C(C)=O)c1nc(-c2ccc(OC)cc2)cs1	-98
SMILES	SF1 inhibitor
Cc1cccc(-n2ncc3c(NCc4ccco4)ncnc32)c1	-93
CCS(=O)(=O)c1ccc2oc(Nc3ccccc3C)nc2c1	-66
CN(C)c1nc(Oc2ccc(N)cc2)nc(N(C)C)n1	-19
O=C(Nc1ccc(F)cc1)c1cccc2c1C(=O)N(Cc1ccccn1)C2	-12
c1ccc(-c2n[nH]c(-c3ccccn3)n2)nc1	-78
COC(=O)Cc1[nH]nc2c1C(c1cccc(OC)c1OC)C(C#N)=C(N)O2 (stereo not given)	6
CCC(OC(=O)c1ccco1)C(=O)NCc1ccco1 (stereo not given)	13
COc1ccc(C)cc1Cn1c(S(C)(=O)=O)nc2ccccc21	3
Cc1nnc(SCC(=O)N2c3ccccc3CC2C)s1 (stereo not given)	6
